The values below come from the supplement of paper PMC7335073.

The full ranking holds about 4,100 sequences; the median of “relative CpG methylation activity (normalised to average over all NNNCGNNN flanks)” is about 0.87, and the highest 2% start at about 2.4. The sample as a whole holds a higher share of the highest values than the screen did.

For this test, the target named is DNMT3A catalytic domain (mouse) (UniProt O88508). Kind of test: relative CpG methylation activity (normalised to average over all NNNCGNNN flanks) (relative (1 = mean)); higher = more methylation of the central CpG. The note with it: system: in vitro, murine catalytic domain; CpG state: hemimethylated substrate pool; residues: 608-908. As for the experimental part: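 Deep enzymology: a pool of dsDNA substrates with a central CpG flanked by 10 random nucleotides on each side was methylated by the murine DNMT3A or DNMT3B catalytic domain (0.8 mM SAM, 37 °C, 60 min). Methylation was then read out by hairpin ligation, bisulfite conversion and NGS. Values are the average methylation of each NNNCGNNN context (±3 flanks; the outer flanks are random and averaged over), normalised to the overall mean, so 1 = average activity.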
Regarding ACACGTCA, the “relative CpG methylation activity” value came out at 2.19.
The figure for TGGCGGCC is 1.
Turning to GTACGCTC, the “relative CpG methylation activity” value worked out at 2.72.
The figure for TTCCGACG is 1.77.
For the sequence CCACGACG, the “relative CpG methylation activity” value came out at 1.18.
As to TATCGCCT, the “relative CpG methylation activity” value came to 1.86.
The figure for TTACGTAA is 2.54; for GTACGCTG it is 1.88.
For TCACGCTA, the “relative CpG methylation activity” value was 1.56.
In the case of GCACGCCC, the “relative CpG methylation activity” value worked out at 2.31.
The result for GTACGCCA reads 2.14; that for GAACGTCC, 1.06.
The result for GATCGCCG reads 0.545.
The figure for ATGCGGCC is 1.64; for GGACGCCC it is 1.88.
As to GTCCGCCG, the “relative CpG methylation activity” value was 2.46.
In the case of TATCGACT, the “relative CpG methylation activity” value was found to be 0.753.
The result for GTCCGATC reads 2.18; that for TTCCGTCT, 2.58.
The result for GTACGTCT reads 2.06; that for GTCCGCTT, 2.54; that for TTACGAGC, 2.12.
As for ATACGCGT, the “relative CpG methylation activity” value is 1.9.
In the case of CAACGCTA, the “relative CpG methylation activity” value was determined as 0.826.
For the sequence TTACGCCA, the “relative CpG methylation activity” value turned out to be 2.33.
The figure for GAGCGCTT is 2.07.
Consider GCTCGCCT, for which the “relative CpG methylation activity” value was 2.09.
The result for CACCGCCA reads 1.32; that for GGACGGGC, 0.536; that for ACACGCCT, 2.44.
The figure for TTCCGCAT is 1.78.
The figure for CTCCGTCT is 1.84; for TACCGACC it is 0.79.
Consider ATACGCTC, for which the “relative CpG methylation activity” value was found to be 2.73.
The result for GGTCGTAT reads 0.455; that for ACACGCCA, 2.02.
The result for ATACGTGA reads 1.2; that for ATCCGCTC, 2.37.
The result for AGGCGCAG reads 0.331; that for ATCCGCGT, 1.34.
On to ATACGTCC, for which the “relative CpG methylation activity” value came out at 2.56.
GACCGTCG: the “relative CpG methylation activity” value came out at 1.29.
The result for TCTCGTGT reads 0.225; that for ACTCGTAG, 0.496; that for TTACGCCG, 2.29.
As to TGACGTCC, the “relative CpG methylation activity” value turned out to be 1.32.
The figure for TTCCGCTC is 2.73; for TTTCGCCG it is 1.83.
On to CCCCGCGC, for which the “relative CpG methylation activity” value is 1.17.
The figure for TGACGACG is 0.449; for CTACGATT it is 1.89.
CCACGCTA: the “relative CpG methylation activity” value amounted to 1.53.
The figure for CCGCGTGG is 0.205.
The result for CTCCGTCA reads 1.79.
The result for CATCGACC reads 0.793; that for TTGCGTCT, 1.67.
Consider GTACGTCA, for which the “relative CpG methylation activity” value turned out to be 2.5.
Regarding TCACGACA, the “relative CpG methylation activity” value was 1.52.
